According to the supplement of paper PMC12350171:
Counter-ions that a name gives are not always drawn. A number with no mark means an inactive call.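 The calls were made as follows: active = AUC significantly below DMSO controls by Student t-fit with adjusted P under 0.01; inactive = not significantly reduced.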

Tested on: Haemophilus parainfluenzae
Test: growth AUC normalised to DMSO control (fraction of control); higher = less growth inhibition, active = hit call of the paper
Conditions: 20 µM
Method in brief: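 Three biological replicates were carried out, with OD578 read hourly for 24 h. Before inoculation at a starting OD578 of 0.01, pathogens were passaged anaerobically twice; plates were pre-reduced mGAM containing 20 μM compound and 1% DMSO, sealed with breathable membranes, and the Haemophilus parainfluenzae medium carried added hemin and NAD. Area under each growth curve was calculated by the trapezoidal rule up to the exponential-to-stationary transition and normalised to DMSO controls on the same plate.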

Structure (SMILES)	growth AUC normalised to DMSO control
C[C@]12CCC(=O)C=C1CC[C@@H]1[C@@H]2[C@@H](O)C[C@@]2(C)[C@H]1CC[C@]2(O)C(=O)CO [Hydrocortisone]	0.936
CCCCN(CCCC)CCCOC(=O)c1ccc(N)cc1 [Butacaine]	0.998
CNNCc1ccc(C(=O)NC(C)C)cc1 [Procarbazine hydrochloride]	0.995
CCN(CCCc1ccccc1)CCCc1ccccc1 [Alverine citrate salt]	0.925
Nc1nc(N)c2nc(-c3ccccc3)c(N)nc2n1 [Triamterene]	0.935
OCc1cc(C(O)CNCCCCCCOCCCCc2ccccc2)ccc1O (configuration not stated) [Salmeterol]	0.962
CN(C)CCn1nnnc1SCC1=C(C(=O)O)N2C(=O)[C@@H](NC(=O)Cc3csc(N)n3)[C@H]2SC1 [Cefotiam hydrochloride]	0.0401 (active)
